These results are taken from PubChem BioAssay AID2071 (Sanford-Burnham Center for Chemical Genomics, 2009).

A short description of this assay: NALP1 inflammasome inhibitors in reconstituted yeast, colorimetric, S. cerevisiae, triplicate retest (AID 2071). As to conditions: S. cerevisiae NALP1/ASC/caspase-1 growth, X-gal OD620, 72 h, stronger effect = higher value.

SMILES strings stand for the structures. Among all 280,000 compounds or so, about 1,700 (0.61%) were called active. Cut-off read from the data, not from the text of the source: active = inhibition mostly above about 24% (no sharp cut-off); inactive = mostly below about 32%. The full list was thinned out, with actives kept by preference.

Take `O=C(Nc1ccccc1Cl)NC1(C(=O)N2CCOCC2)CCCCC1`: for the setting “at 10 µM unless noted”, the inhibition is 7.4% (inactive). Same read-out and setting: to `CC1CCC2(CC1)NC(=O)N(CC(=O)c1ccc3c(c1)OCO3)C2=O` (stereo not given) belongs 9% (inactive). Still for that read-out and setting: to `Cc1occc1C(=O)N/N=C/c1ccc(-c2cccc([N+](=O)[O-])c2)o1` belongs 11.5% (inactive); to `CC[C@H]1OC(=O)[C@H](C)[C@@H](O[C@H]2C[C@@](C)(OC)[C@@H](O)[C@H](C)O2)[C@H](C)[C@@H](O[C@@H]2O[C@H](C)C[C@H](N(C)C)[C@H]2O)[C@](C)(O)C[C@@H](C)[C@@H]2N[C@@H](COCCOC)O[C@H]([C@H]2C)[C@]1(C)O`, 75.2% (active); to `CCn1c(SCc2cccc(C(=O)O)c2)nnc1-c1ccc(Cl)cc1`, 7.1% (inactive). For the compound `CCN1/C(=C/c2ccc3ccc(C)cc3[n+]2CC)Sc2ccccc21`, the inhibition is 87.1% (active) (at 10 µM) and 107% (triplicate retest, at 20 µM). Consider `CCN1/C(=C/C(=S)Nc2ccccc2)Sc2ccccc21`, for which, for the setting “at 10 µM unless noted”, the inhibition was 27.1% (inactive). Regarding `CCN1/C(=C\c2ccc3ccccc3[n+]2CC)Sc2cc(C)ccc21`, the inhibition by setting is: (at 10 µM) 77.1% (active); (triplicate retest, at 20 µM) 81.9%. Consider `CCN1CCN(CCNC(=O)c2ccc(/C=C3/Sc4ccccc4N(Cc4cccc(C)c4)C3=O)cc2)CC1`, for which the inhibition (at 10 µM unless noted) is 12.2% (inactive).

Consider `CCCN1CCn2c3c(c4cc(Br)ccc42)CCCC31` (stereo not given), for which the inhibition (at 10 µM unless noted) is 15.4% (inactive). Same read-out and setting: the same measure for `CCN(C(=O)CN1C(=O)/C(=C/c2ccc(F)cc2)SC1=S)C1CCS(=O)(=O)C1` (stereo not given): 4.8% (inactive). The same measure, in the same setting: to `COc1ccc(C(=O)N2CCCCC2C(=O)Nc2ccc(-n3nc(C)cc3C)cc2)o1` (stereo not given) belongs 8.7% (inactive); to `Cc1snc(SCc2c(F)cccc2Cl)c1C#N`, 6.1% (inactive). Same read-out and setting: to `CCC(=C/c1sc2ccc3ccccc3c2[n+]1C)/C=C1\Sc2ccc3ccccc3c2N1C` belongs 42.3% (active). On to `COc1ccc(/C=N/Nc2ccccc2C(=O)O)cc1`, for which the inhibition (at 10 µM unless noted) is 10.9% (inactive). The same measure, in the same setting: the same measure for `CCNC(=O)Nc1ccc(S(=O)(=O)Nc2cnc(C)nc2C)cc1`: 18.5% (inactive); for `CCOc1ccccc1/C=N/Nc1nc2ccccc2o1`: 14.3% (inactive). Still for that read-out and setting: the same measure for `COc1ccccc1CCNC(=O)C1CCN(C(=O)/C=C/c2ccccc2)CC1`: 16.7% (inactive).

By inhibition is commonly meant the drop in the measured response relative to a control, in per cent.
